Measured values published in PubChem BioAssay (NCATS).
Several values for one entry are separate records, joined by “and”; a condition that tells them apart may be missing. Equal values may be shown once. Results filed as inconclusive are left out. Activity calls are given as the source filed them. The call rests on the fitted dose curve; in most records, active means well fitted curve in the direction sought with a large enough effect; inconclusive means small, poorly fitted or top-dose-only effect, or another doubt; inactive means no such curve, though single readings can be large; an effect the other way counts as inactive or inconclusive.

Legend:
[1] = system: Zika virus NS2B-NS3 protease (linked construct); assay: Primary screen NINDS Rhodamine qHTS for Zika virus inhibitors (AID 1347160); further: nearly all actives have a fitted effect of over 55% in size; further: potency means the concentration at half of the fitted maximal effect
How it was run: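 Kinetic fluorescence (Ex 480 nm, Em 540 nm) over 15 min with 1.5 microM Rhodamine110 peptide and 25 nM linked protease.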

[2] = biological target: Calcium and integrin-binding protein 1 (Homo sapiens) (UniProt Q99828); assay: Primary qHTS for Identification of Calcium Integrin Binding Protein 1 (CIB1) Competitor (AID 1508620);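 further: GST tagged CIB1 binding a fluorescein labelled alphaIIb integrin peptide tracer; top concentration of the series differs between compounds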
How it was run: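 CIB1-GST (1 uM final) and compound incubated 15 min at room temperature before adding FITC-alphaIIb peptide tracer (100 nM final). Competition for binding read by fluorescence polarization (ex 480, em 540) after another 15 min at room temperature.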

[3] = Primary qHTS for inhibitors of nuclear receptor binding SET domain protein 2 (NSD2) in an isogenic RCH-ACV NSD2 p.E1099K mutant (9B) (AID 1645876); further: nearly all actives have a fitted effect of over 70% in size; further: potency means the concentration at half of the fitted maximal effect
[4] = Primary qHTS for inhibitors of nuclear receptor binding SET domain protein 2 (NSD2) in an RCH-ACV wild type WT cells (2C) (AID 1645877); further: nearly all actives have a fitted effect of over 70% in size; further: potency means the concentration at half of the fitted maximal effect
[5] = biological target: Glutathione peroxidase 1 (Homo sapiens) (UniProt P07203); assay: Primary qHTS Assay for Inhibitors of Recombinant Selenoprotein Glutathione Peroxidase 1 (GPX1) (AID 1845191); further: nearly all actives have a fitted effect of over 65% in size
How it was run: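 10 nM GPX1 + cpd, 30 min RT; start w/ 1 mM GSH, 0.5 mM cumene hydroperoxide, 0.5 mM NADPH, 100 nM GR, 0.01% BSA; buffer 50 mM Tris-HCl pH 7.5, 2 mM EDTA, 150 mM NaCl; Fl 340/450, 0 & 15 min.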

[6] = biological target: Phospholipid hydroperoxide glutathione peroxidase GPX4 (Homo sapiens) (UniProt P36969); assay: Primary qHTS Assay for Inhibitors of Recombinant Selenoprotein Glutathione Peroxidase 4 (GPX4) (AID 1845192); settings: outcome: dose series up to 50 µM unless noted; further: nearly all actives have a fitted effect of over 65% in size
How it was run: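 NADPH consumption, followed by fluorescence at 340/450 nm between 0 and 15 min, reports GPX4 activity via coupled glutathione reductase (100 nM). Enzyme 200 nM was pre-exposed to compound 30 min; 0.5 mM cumene hydroperoxide and 1 mM GSH served as substrates.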

[7] = biological target: Luciferin 4-monooxygenase (Photinus pyralis) (UniProt P08659); assay: Primary firefly luciferase (FLuc) qHTS assay for identification of artifact compounds. (AID 1845220); further: nearly all actives have a fitted effect of over 60% in size; further: potency means the concentration at half of the fitted maximal effect
How it was run: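 Compounds sat 15 min at room temperature with 10 uM luciferin and 10 uM ATP (pH 7.6 Tris acetate). Firefly luciferase (10 nM final) was then added, and luminescence was read 5 min later. Data normalized to no-enzyme and DMSO controls were Hill-fitted.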

[8] = system: Nanoluciferase (engineered Oplophorus gracilirostris luciferase); assay: Primary Nanoluciferase (NLuc) qHTS assay for identification of artifact compounds. (AID 1845222); further: potency means the concentration at half of the fitted maximal effect
How it was run: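 Luminescence from secreted NLuc (filtered, 1:55-diluted S16 cell medium) read 5 min after Nano-Glo substrate; compounds preincubated 15 min, RT. Hill fits of inhibition normalized to DMSO and no-enzyme.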

[9] = Primary redox qHTS assay for identification of artifact compounds. (AID 1845223)
How it was run: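 Amplex Red (25 uM) and HRP (250 mU/mL) in HBSS, with compounds for 15 min, then 250 uM DTT for 30 min, room temperature, dark. Fluorescence 525/598 nm read; normalized to DMSO and 10 uM DA3003; Hill fit.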

CASKI = assay: Primary qHTS to identify gynecologic anti-cancer compounds using libraries of approved drugs and bioactive compounds (AID 1345084); settings: Gynecologic cancer cell panel viability, ATPlite luminescence, 48 h; series mostly up to 57.5 µM; further: nearly all actives have a fitted effect of over 55% in size; further: potency means the concentration at half of the fitted maximal effect
How it was run: (§1)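 Five-point cytotoxicity, 48 h drug exposure at 37 C, 5% CO2, on cells seeded 16 h beforehand. ATP content read by ATPlite luminescence.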

Es-2 = assay: as above; settings: Gynecologic cancer cell panel viability, ATPlite luminescence, 48 h; series mostly up to 57.5 µM
How it was run: as §1

HeLa = assay: as above; settings: Gynecologic cancer cell panel viability, ATPlite luminescence, 48 h; series mostly up to 57.5 µM
How it was run: as §1

OV90 = assay: as above; settings: Gynecologic cancer cell panel viability, ATPlite luminescence, 48 h; series mostly up to 57.5 µM
How it was run: as §1

C33A = assay: as above; settings: Gynecologic cancer cell panel viability, ATPlite luminescence, 48 h; series mostly up to 57.5 µM
How it was run: as §1

JEG-3 = assay: as above; settings: Gynecologic cancer cell panel viability, ATPlite luminescence, 48 h; series mostly up to 57.5 µM
How it was run: as §1

[10] = system: Zika virus NS2B-NS3 protease (unlinked complex); assay: Primary screen GU Rhodamine qHTS for Zika virus inhibitors: Unlinked NS2B-NS3 protease assay (AID 1347159); further: nearly all actives have a fitted effect of over 60% in size; further: potency means the concentration at half of the fitted maximal effect
How it was run: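 A qHTS format was used, with compound concentrations ranging up to 114 microM. Each compound was preincubated with 25 nM NS2B-NS3 protease, and the substrate was then added at 1.5 microM. Curves were fitted with a 4-parameter Hill model.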

Hek293T = assay: Primary qHTS to identify gynecologic anti-cancer compounds using libraries of approved drugs and bioactive compounds (AID 1345084); settings: Gynecologic cancer cell panel viability, ATPlite luminescence, 48 h, control line for the selectivity index; series mostly up to 57.5 µM; further: nearly all actives have a fitted effect of over 55% in size; further: potency means the concentration at half of the fitted maximal effect
How it was run: as §1

PA-1 = assay: as above; settings: Gynecologic cancer cell panel viability, ATPlite luminescence, 48 h; series mostly up to 57.5 µM
How it was run: as §1

Tov-21-G = assay: as above; settings: Gynecologic cancer cell panel viability, ATPlite luminescence, 48 h; series mostly up to 57.5 µM
How it was run: as §1

Tov112D = assay: as above; settings: Gynecologic cancer cell panel viability, ATPlite luminescence, 48 h; series mostly up to 57.5 µM
How it was run: as §1

Measured: Potency

Chain of Phospholipid hydroperoxide glutathione peroxidase GPX4 (Homo sapiens) (P36969 whole entry, looked up): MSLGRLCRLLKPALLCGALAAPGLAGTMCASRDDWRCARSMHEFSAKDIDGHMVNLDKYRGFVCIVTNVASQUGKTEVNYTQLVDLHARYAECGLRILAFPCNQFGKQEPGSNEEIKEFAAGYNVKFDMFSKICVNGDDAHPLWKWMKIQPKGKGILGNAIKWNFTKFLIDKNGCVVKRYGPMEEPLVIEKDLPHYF
Chain of Calcium and integrin-binding protein 1 (Homo sapiens) (Q99828 whole entry, looked up): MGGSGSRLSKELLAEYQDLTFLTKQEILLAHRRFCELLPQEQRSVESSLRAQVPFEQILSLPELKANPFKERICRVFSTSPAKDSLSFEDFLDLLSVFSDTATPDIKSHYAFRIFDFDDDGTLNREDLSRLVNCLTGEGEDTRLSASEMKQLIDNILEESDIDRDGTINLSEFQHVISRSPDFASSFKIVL
Chain of Glutathione peroxidase 1 (Homo sapiens) (P07203 whole entry, looked up): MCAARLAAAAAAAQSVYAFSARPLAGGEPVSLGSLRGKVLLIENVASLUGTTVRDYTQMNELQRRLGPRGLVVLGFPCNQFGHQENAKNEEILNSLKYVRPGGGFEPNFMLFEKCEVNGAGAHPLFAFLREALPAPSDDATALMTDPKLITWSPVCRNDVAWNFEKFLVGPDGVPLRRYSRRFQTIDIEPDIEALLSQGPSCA

Cc1cc(CS(=O)(=O)c2ccccc2)cc(OCc2ccc(CN3CCC[C@@H]3CO)cc2)c1
active: [3] 12.9 µM and 16.6 µM | [4] 18.3 µM and 14.8 µM | OV90 25.1 µM
not listed: C33A | JEG-3 | [10] | Hek293T | PA-1 | Tov-21-G | Tov112D
inactive: all other assays above

C=C1C(=O)O[C@@H]2CC(C)=C([C@@H](C)CCCO)[C@@H](OC(=O)C(C)C)[C@H]12
active: [3] 14.2 µM | [4] 14.2 µM
not listed: [9] | CASKI | [10] | Hek293T | PA-1 | Tov-21-G | Tov112D
inactive: all other assays above

Nc1nc(NCC2CCC(CNS(=O)(=O)c3cccc4ccccc34)CC2)nc2ccccc12 (stereo unspecified)
active: [3] 4.09 µM | [4] 2.58 µM
not listed: [2] | OV90 | Tov112D
inactive: all other assays above

C=C1[C@@H](C)[C@H]2[C@H](Cc3c[nH]c4ccccc34)NC(=O)[C@]23C(=O)/C=C/C(=O)[C@H](O)/C(C)=C\[C@@H](C)C/C=C/[C@H]3[C@@H]1O
active: [3] 3.99 µM | [4] 0.796 µM
not listed: HeLa | Tov-21-G
inactive: all other assays above

Oc1ccc(Nc2nc(-c3ccc(Cl)cc3)cs2)cc1
active: [3] 6.61 µM | [4] 6.61 µM | [7] 4.78 µM
not listed: HeLa | C33A | PA-1 | Tov112D
inactive: all other assays above

Cc1ccn(-c2cc(Cl)ccc2[C@@H](Oc2cc(-c3ccc(C[C@H](N)C(=O)O)cc3)nc(N)n2)C(F)(F)F)n1
active: [1] 22.4 µM
not listed: [3] | [4] | [5] | [6] | [8] | [9]
inactive: all other assays above

Cc1nc(C)c2c(n1)N(Cc1ccc(-c3ccccc3-c3nn[nH]n3)cc1)C(=O)CC2
active: [8] 21.3 µM
inactive: all other assays above

CC(=O)C1=C(O)C2c3c[nH]c4cccc(c34)CC2C(C)(C)N(C)C1=O (stereo unspecified)
inactive: [10] | [1] | [6] | [7] | HeLa | Hek293T | JEG-3 | OV90 | Tov-21-G | Tov112D
active: [3] 18.3 µM | [4] 14.5 µM

Nc1ccc(N)c([N+](=O)[O-])c1
inactive: C33A | CASKI | Es-2 | HeLa | Hek293T | JEG-3 | PA-1 | Tov-21-G | Tov112D

CC1=CC(=O)[C@@]2(C(C)C)C[C@@H]12
inactive: [2] | [5] | [6] | [7] | C33A | CASKI | Es-2 | OV90 | Tov-21-G | Tov112D
active: [10] 2.51 µM | [1] 3.16 µM

CC[C@H]1OC(=O)[C@H](C)[C@@H](O[C@H]2C[C@@](C)(OC)[C@@H](O)[C@H](C)O2)[C@H](C)[C@@H](O[C@@H]2O[C@H](C)C[C@H](N(C)C)[C@H]2O)[C@](C)(O)C[C@@H](C)/C(=N/OCOCCOC)[C@H](C)[C@@H](O)[C@]1(C)O
not listed: [5] | [10]
inactive: all other assays above

CC(=O)Nc1ccc(C(=O)Nc2ccccc2N)cc1
active: [3] 3.55 µM and 3.72 µM | [4] 2.82 µM and 3.72 µM | OV90 3.98 µM | PA-1 7.08 µM
inactive: [10] | [1] | [5] | [6] | [7] | [8] | C33A | CASKI | Tov112D

C=C(C(=O)O)C1CC2=C(C)C(=O)CC2C(C)CC1O (stereo unspecified)
active: [3] 11.5 µM | [4] 5.78 µM
not listed: Es-2 | OV90 | JEG-3 | [10] | Hek293T | PA-1 | Tov-21-G
inactive: all other assays above

CC1(C)SC2C(NC(=O)[C@H](C(=O)O)c3ccsc3)C(=O)N2C1C(=O)O (stereo partly specified)
not listed: [2] | [5]
inactive: all other assays above
